Experimental data from PubChem BioAssay (Tox21).
Records with an inconclusive call do not appear. Values without a mark were called inactive. Active and inactive are the calls of the source. Calls come from the whole dose curve; as a rule, active = well fitted cell-killing curve with a large enough effect in the repeat runs; inconclusive = weak or mixed curves, or effect the other way; inactive = no such curve, though single readings can be large or run the other way.

Assay: qHTS assay to identify small molecule antagonists of the sonic hedgehog signaling (Shh) pathway - cell viability counter screen (AID 1259367); note: nearly all actives have a fitted effect of over 55% in size
Conditions: NIH/3T3 Gli1-Luc viability, CellTiter-Fluor, 24 h; series mostly up to 92.4 µM; viability change, negative = cytotoxic: at the top concentration
Excerpt: National Center for Advancing Translational Sciences [NCATS]
NIH Chemical Genomics Center [NCGC]
U.S. Environmental Protection Agency [EPA]
National Institutes of Environmental Health Sciences [NIEHS]
National Toxicology Program [NTP]
U.S. Food and Drug Administration [FDA]
The sonic hedgehog (Shh) pathway is essential for normal embryonic development. Dysregulation of the Shh pathway can cause severe developmental defects in organs. Therefore chemicals that interfere with the pathway are potential developmental toxicants. A cell line designated 3T3Gli1-Luc (DMB/OARSA/CFSAN/FDA, Laurel, MD), a NIH/3T3 derived clone containing stably integrated Gli1-Luc reporter is used to detect chemical interference of the Shh pathway, by changes in the expression of the firefly Luc gene under the control of the Gli1 transcriptional response element. This cell line was used to screen Tox21 libraries for identifying and prioritizing the potential developmental toxicants that interfere Shh pathway. Conditioned medium-stimulated mode was used to screen for chemicals inhibiting Shh signaling. The cytotoxicity of the compounds was tested in parallel by measuring the cell viability using CellTiter-Fluor assay system (Promega, Madison, WI) in the same wells.
Tox21 Assay Protocol Summary:
3T3 Gli1-Luc cells were dispensed at 2,000 per well in 5uL of culture medium into white solid bottom 1536-well plates (Greiner Bio-One, Monroe, NC) using a Multidrop Combi (Thermo Scientific, Waltham, MA) dispenser. The assay plates were incubated at 37 C and 5% CO2 for 4hr, and then 23nL of compounds dissolved in DMSO and positive control were transferred using a Pintool station (Wako, San Diego, CA). The compound transfer was followed by the addition of 1ul conditioned medium or assay buffer using two separate tips of Flying Reagent Dispenser (FRD, Aurora Discovery, San Diego, CA). The assay plates were incubated at 37C and 5% CO2 for 24hr. For viability read, after 23hr of compound treatment, 1uL of CellTiter-Fluor reagent (Promega Corporation, Madison, WI) was added to each well of the assay plates using Flying Reagent Dispenser (FRD, Aurora Discovery, San Diego, CA) and incubated the assay plates at 37C for 1hr. The fluorescence signal was quantified using a ViewLux plate reader (Perkin Elmer, Shelton, CT).
% is set by controls: 0 for no effect and ±100 for the full control effect; potency is the fitted concentration of half-maximal effect.

Compared with Cc1ccccc1CCl, Cc1ccc2ccccc2c1 is higher in “viability change, negative = cytotoxic” value: -0.49% for the first, 3.44% for the second.

Going from COc1cc(CC(C)N)cc2c1OCO2 (stereo not given) to COP(=S)(Oc1cc(Cl)c(Br)cc1Cl)c1ccccc1 (stereo not given), the “viability change, negative = cytotoxic” value rises from -7.03% to 0.189%.

Going from CCN(C)N=O to CCCCN=C=O, the “viability change, negative = cytotoxic” value rises from 8.52% to 12.1%.

Going from CCOP(=S)(OCC)SCSCC to CCOP(=S)(OCC)SCn1nnc2ccccc2c1=O, the “viability change, negative = cytotoxic” value falls from 1.25% to 0.227%.

Going from N#C/C(N)=C(/N)C#N to N#CCC#N, the “viability change, negative = cytotoxic” value rises from -6.86% to -2.11%.

Compared with COC1=CC(=O)O[C@@H](CCc2ccccc2)C1, Cc1ccccc1C(=O)Nc1cccc(OC(C)C)c1 is lower in “viability change, negative = cytotoxic” value: 20.3% for the first, -2.91% for the second.

First: CC(Cl)C(C)Cl (stereo not given)
Second: [CH3][Sn]([CH3])([Cl])[Cl]
The “viability change, negative = cytotoxic” value of the first is higher: 1.99% for the first, -11.3% for the second.

Going from N#Cc1cc(I)c(O)c(I)c1 to Oc1ccc(Cl)c(Cl)c1Cl, the “viability change, negative = cytotoxic” value falls from -13.7% to -16.8%.

First: ClCC(Br)CBr (stereo not given)
Second: BrCC(Br)C1CCC(Br)C(Br)C1 (stereo not given)
The “viability change, negative = cytotoxic” value of the first is lower: 1.72% for the first, 1.98% for the second.

Going from O=S1OC[C@@H]2[C@H](CO1)[C@]1(Cl)C(Cl)=C(Cl)[C@@]2(Cl)C1(Cl)Cl (stereo not given in full) to CNP(=O)(OC)Oc1ccc(C(C)(C)C)cc1Cl (stereo not given), the “viability change, negative = cytotoxic” value rises from -7.21% to 7.32%.

Going from CCCN(CCC)c1c([N+](=O)[O-])cc(S(C)(=O)=O)cc1[N+](=O)[O-] to O=C(NCc1cccnc1)Nc1ccc([N+](=O)[O-])cc1, the “viability change, negative = cytotoxic” value rises from -17.8% to 0.105%.

First: C/C=C/C=O
Second: C=CC(=O)OCC(C)C
The “viability change, negative = cytotoxic” value of the first is lower: -0.907% for the first, 1.21% for the second.

Compared with NS(=O)(=O)C(F)(F)C(F)(F)C(F)(F)C(F)(F)C(F)(F)C(F)(F)C(F)(F)C(F)(F)F, O=S(=O)(O)C(F)(F)C(F)(F)C(F)(F)C(F)(F)F is lower in “viability change, negative = cytotoxic” value: 2.87% for the first, 1.83% for the second.

Going from CCCC(Cn1cncn1)c1ccc(Cl)cc1Cl (stereo not given) to O=C(NC(=O)c1c(F)cccc1F)Nc1cc(Cl)c(Oc2ncc(C(F)(F)F)cc2Cl)c(Cl)c1, the “viability change, negative = cytotoxic” value falls from 0.202% to -16.1%.

Compared with [O-][Cl+]O, CC(=O)C(C)(C)C is lower in “viability change, negative = cytotoxic” value: 0.272% for the first, -0.657% for the second.

Compared with Brc1ccc(Oc2ccccc2)cc1, C=COC(C)=O is higher in “viability change, negative = cytotoxic” value: -4.46% for the first, 2.35% for the second.

For CCOP(=O)(OCC)SCCSCC, the Potency was “inactive”.
For O=S1(=O)OC(c2cc(Br)c(O)c(Br)c2)(c2cc(Br)c(O)c(Br)c2)c2ccccc21, the Potency was 15.8 µM (active).

Going from C[C@]12CC[C@H]3[C@@H](CCC4=CC(=O)CC[C@@H]43)[C@@H]1CC[C@@H]2OC(=O)CCC1CCCCC1 to c1ccc(C2CC2)c(OCC2=NCCN2)c1, the “viability change, negative = cytotoxic” value falls from 4.24% [at 42.5 µM] to -8.34% [at 42.5 µM].

Compared with COC(=O)c1cncn1C(C)c1ccccc1 (stereo not given), CCC(COC(=O)c1cc(OC)c(OC)c(OC)c1)(c1ccccc1)N(C)C (stereo not given) is lower in “viability change, negative = cytotoxic” value: 0.571% [at 42.5 µM] for the first, -1.33% [at 42.5 µM] for the second.

First: C#CCOC(C(=O)OCCN(C)C)(c1ccccc1)c1ccccc1
Second: COC(=O)C(Cl)C(=O)OC
The “viability change, negative = cytotoxic” value of the first is lower: -19.8% [at 42.5 µM] for the first, 3.29% [at 42.5 µM] for the second.
